# Screening results (PubChem)
# Pol beta inh = qHTS Assay for Inhibitors of DNA Polymerase Beta; P06746; Pol beta primer extension/strand displacement, fluorescence kinetic; Potency, µM (top dose mostly 114 µM), hits mostly inhibitors; 340,000 tested, 1.3% active
#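 Kinetic readout of DNA synthesis with strand displacement by Pol beta. Compound and 10 nM enzyme sit 15 min at room temperature; 50 nM substrate starts the reaction, read immediately and at 10 min.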
# POLH inh = qHTS for Inhibitors of Polymerase Eta; Potency, µM (highest dose often 114 µM), actives largely listed as inhibitors; DNA polymerase eta (Homo sapiens), Q9Y253; recombinant Pol eta, fluorescent DNA replication assay; 390,000 tested, 1.2% active
#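 Pol eta (10 nM) was preincubated with compounds for 15 min at room temperature, after which fluorescent replication substrate (50 nM final) was added to start the reaction. Fluorescence was read kinetically at 0 and 10 min.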
# WRN inhibitor = qHTS for Inhibitors of WRN Helicase | Potency, µM (top dose mostly 114 µM), hits mostly inhibitors | 360,000 tested, 0.46% active | WRN helicase unwinding, fluorescent forked duplex, kinetic | Bifunctional 3'-5' exonuclease/ATP-dependent helicase WRN (Homo sapiens), Q14191; also: nearly all actives have a fitted effect of over 55% in size
#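 WRN at 20 nM final was preincubated with compound for 15 min at room temperature; reaction started with 100 nM forked duplex oligonucleotide carrying fluorophore and quencher plus 2 mM ATP (final). Unwinding followed kinetically by red fluorescence (ex 525/em 598 nm).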
# POLK inh = qHTS for Inhibitors of Polymerase Kappa; DNA polymerase kappa (Homo sapiens), Q9UBT6; purified Pol kappa, fluorescent DNA synthesis assay, 10 min; Potency, µM (titrated, usually from 107 µM), usual class: inhibitors; 400,000 tested, 0.53% active; AID 588579, 2011
#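 50 nM final substrate added after 15 min RT preincubation of 10 nM Pol kappa with compound; fluorescence read at 0 and 10 min.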
# FEN1 inh = qHTS Assay for the Inhibitors of Human Flap endonuclease 1 (FEN1); P39748; Recombinant FEN1 flap cleavage, fluorescence, 15 min; Potency, µM (highest dose often 114 µM), actives largely listed as inhibitors; 390,000 tested, 0.35% active; AID 588795, 2011; also: nearly all actives have a fitted effect of over 65% in size
# Target sequence (P39748 whole entry, looked up): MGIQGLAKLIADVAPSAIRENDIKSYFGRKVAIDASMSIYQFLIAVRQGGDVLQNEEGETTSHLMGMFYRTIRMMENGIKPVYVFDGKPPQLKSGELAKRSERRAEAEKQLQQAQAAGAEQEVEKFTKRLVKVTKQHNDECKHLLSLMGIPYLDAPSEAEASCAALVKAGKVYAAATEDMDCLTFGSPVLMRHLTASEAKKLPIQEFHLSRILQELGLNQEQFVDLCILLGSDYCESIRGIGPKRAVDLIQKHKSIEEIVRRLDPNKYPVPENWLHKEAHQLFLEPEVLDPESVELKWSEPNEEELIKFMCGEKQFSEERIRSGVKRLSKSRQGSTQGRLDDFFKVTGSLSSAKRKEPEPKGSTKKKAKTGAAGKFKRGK
#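 Read-out was taken twice, immediately and after 15 min, following addition of 50 nM substrate to 10 nM FEN1 that had sat with test compound for 15 min at room temperature. Curves came from a four-parameter Hill model.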
# POLI inh = qHTS for Inhibitors of Polymerase Iota | Potency, µM (titrated, usually from 115 µM), usual class: inhibitors | DNA polymerase iota (Homo sapiens), Q9UNA4 | 390,000 tested, 1% active | Pol iota fluorescent replication assay, 10 min
#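 Fluorescent replication assay read twice, at 0 min and 10 min after adding 50 nM (final) substrate. Enzyme (10 nM) and compounds were first incubated 15 min at room temperature; enzyme-free buffer wells were negative controls.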
# A number is an active result; 0 = inactive; ? = inconclusive; - = not tested or not shown; ! = not confirmed by another sample; [ ] = dose if it differs, or a comment. The list is not random: actives were taken first. Their share in the collection is about 2.4%. Calls follow the shape of the dose curve; as a rule, active = well fitted curve in the direction sought with a large enough effect; inconclusive = small, poorly fitted or top-dose-only effect, or another doubt; inactive = no such curve, though single readings can be large; an effect the other way counts as inactive or inconclusive.
SMILES,Pol beta inh,POLH inh,WRN inhibitor,POLK inh,FEN1 inh,POLI inh
Cc1nc2ccccc2cc1C(=O)N/N=C/c1ccccc1[N+](=O)[O-],0,0,0,0,0,0
Nc1ccc(N)c(C(=O)O)c1,0.398µM,1.26µM,31.6µM,6.31µM,?,2.51µM
COc1ccc(-c2csc(NC(=O)c3ccccc3NS(=O)(=O)c3ccc(C)cc3)n2)cc1,?,20µM,0,?,?,31.6µM
C=CCNc1nc(C(=O)OCC(=O)Nc2ccc(S(N)(=O)=O)cc2)cs1,-,56.2µM,0,0,0,28.2µM
O=C1c2cccc3cc([N+](=O)[O-])cc(c23)C(=O)N1CC1CCCO1 (centres undefined),0,0,0,0,?,?
COc1ccc(NC(=O)CCS(=O)(=O)c2ccc(Br)s2)cc1,32µM,50µM,0[11.6 µM],?,0,?
O=C(OCc1cc(=O)n2nc(-c3cccs3)sc2n1)c1ccccc1Cl,35µM,?,-,?,0,?
O=C(c1cccc(S(=O)(=O)NCc2ccccc2)c1)N1CCN(c2ccccc2Cl)CC1,-,0,0,0,0,89µM
COc1cc([N+](=O)[O-])ccc1-c1ccc(/C=N/NC(N)=O)o1,?,0,0,0,0,89µM
Cc1cc(C(=O)COc2ccccc2[N+](=O)[O-])c(C)n1C1CC1,0,0,0,0,0,?
CCCCn1c(/C=C/c2ccco2)nc2ccccc21,8.9µM,?,0,0,0,?
NNC(=S)NCc1ccco1,0,0,0,0,0,20µM
c1ccc(Nc2nc3ccccc3o2)cc1,0,0,0,0,0,0
CCN1/C(=C/c2cccc[n+]2C)Sc2ccc(OC)cc21,?,0,0[11.6 µM],0,?,?
O=C(CSc1ccsc1[N+](=O)[O-])NC1CCCC1,?,56.2µM,0[11.6 µM],0,0,44.7µM
C=CCOc1ccc(/C=C2\SC(=S)N(C(C(=O)O)c3ccccc3)C2=O)cc1 (centres undefined),0,79µM,0[11.6 µM],0,0,?
CCOc1ccc(C(=O)OCC(=O)NC(C)C)cc1,0,0,0,0,0,0
Cc1ccc(C(=O)N/N=C/c2c(O)ccc3ccccc23)cn1,50µM,50µM,0[11.6 µM],0,0,?
CCS(=O)(=O)N1Cc2ccccc2CC1C(=O)Nc1cc(S(C)(=O)=O)ccc1Cl (centres undefined),0,?,0[11.6 µM],?,0,35µM
COc1cc(O)c2c(=O)c(O)c(-c3ccc(O)c(O)c3)oc2c1,-,-,-,0.95µM,-,-
O=C(O)CCC(=O)Nc1sc2c(c1C(=O)Nc1ccccc1)CCCCC2,?,89µM!,0,0,0,0
Cc1nn(Cc2noc(C(=O)NC3CCC(C)CC3)n2)c(C)c1Br (centres undefined),0,0,0,0,0,0
COc1ccc(-n2c(C)cc(/C=C3\SC(=S)NC3=O)c2C)cc1,0,?,0,0,0,0
CCc1ccc(CNc2ccc3c(c2)ncn3CC)cc1,0,0,0,0,0,0
Cc1cc(C)n2c(Nc3ccc4c(c3)OCCO4)c(-c3ccc(Cl)cc3)nc2n1,0,0,-,0,0,0
SMILES,Pol beta inh,POLH inh,WRN inhibitor,POLK inh,FEN1 inh,POLI inh
O=C1NC(=Nc2ccccc2Cl)S/C1=C\c1ccc(C(=O)O)cc1,0,?,0,0,0,0
C#CCOCCOCCOCCNc1nc(N2CCN(C(=O)CCCCCCCCCCNC(=O)[C@@H](CCC(=O)O)n3cc(CCCCCN)nn3)CC2)nc(N2CCN(C(=O)CCCCCCCCCCNC(=O)[C@H](CO)n3cc(CCCCCN)nn3)CC2)n1,-,0,0,0,0,0
O=C(/C=C/c1ccco1)NCCc1ccc(F)cc1,25µM,?,0,0,0,20µM
COc1cccc(C(=O)Nc2ccc(S(=O)(=O)Nc3nccc(C)n3)cc2)c1,?,0,?,0,0,0
COc1cc(C)ccc1OCCOc1cc(C)ccc1Cl,13µM,0,0,0,0,0
O=C(CSc1ccccn1)N1CCN(c2ncc(C(F)(F)F)cc2Cl)CC1,0,0,0,0,0,0
Cc1[nH]n(-c2ccccc2)c(=O)c1C(c1ccc(C(=O)O)cc1)c1c(C)[nH]n(-c2ccccc2)c1=O,0,0,?,0,0,1.41µM
Cc1cc(N2CCN(C)CC2)nc2ccc(NC(=O)Nc3ccc(Cl)cc3)cc12,0,0,-,0,0,0
O=C(O)CC(NC(=O)c1ccco1)c1ccco1 (centres undefined),79µM,?,0,0,0,0
COc1ccc(-c2[nH]n(-c3ccc([N+](=O)[O-])cc3)c(=O)c2C=NCC2CCCO2)cc1 (centres undefined),0,0,0,0,0,0
COc1ccc(OC)c(NC(=O)c2c(NCc3cccs3)sc3c2CCCC3)c1,0,0,-,0,0,?
CCc1ccc(NC(=O)CSc2nc3c([nH]c4ccccc43)c(=O)n2-c2ccc(C)cc2)cc1,0,0,-,0,0,0
COc1ccc(S(=O)(=O)NCc2cccn2Cc2cccc(C)c2)cc1OC,0,0,-,0,0,0
CCCc1ccc2oc(C(=O)N3CCC(COC)C3)c(C)c2c1 (centres undefined),0,0,0,0,0,0
Cc1cccc(C)c1OCC(=O)N/N=C/C=C/c1ccco1,0,0,0,0,0,0
Cc1ccc(C2=NOC(=O)/C2=C\C=C\c2ccccc2)cc1,?,89.1µM,35.5µM,0,0,?
Cc1cc2ccccc2c(=O)n1CC(=O)N(C)c1ccc(F)cc1,0,0,0,0,0,0
Cc1ccc(CNC(=O)C2CCN(C(=O)c3cnn(-c4ccccc4)c3-n3cccc3)CC2)cc1,0,-,-,0,0,0
Cc1c(NC(=O)N2CCCCCC2)c(=O)n(-c2ccccc2)n1C,0,0,0,0,0,0
O=S(=O)(O)c1cc(O)c2c(N=Nc3ccc(Nc4ccccc4)c4c(S(=O)(=O)O)cccc34)cc(S(=O)(=O)O)cc2c1,-,-,-,3.2µM,-,-
COc1ccc(-c2csc(NC(=S)NC(=O)c3cccs3)n2)cc1Br,0,0,0,0,0,0
O=C(COc1ccccc1/C=C1\SC(=O)NC1=O)Nc1ccc(F)cc1,?,71µM,0,0,0,0
COC(=O)N/N=C/c1ccc(OC(=O)/C=C/c2ccco2)cc1,11.2µM,?,?,?,0,35.5µM
COc1ccc(/C=N/Nc2nc(C)cc(-c3ccccc3)n2)c(OC)c1,0,0,0,0,0,0
